PubChem BioAssay (NCI)
About 79,000 compounds went through this panel and 15% of them were active in at least one assay; those are over-represented in the sample as a whole. Unmarked numbers belong to inactive results. Active and inactive are the calls of the source. Cut-off read from the data, not from the text of the source: active = growth inhibition above about 70%; inactive = the rest.

Key:
[1] = NCI Yeast Anticancer Drug Screen. Data for the rad50 strain (AID 155);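 note: 0% = growth of vehicle-only cultures of the same strain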; conditions: S. cerevisiae rad50 strain growth inhibition; at 50.0 µM; stronger effect = higher value
Method in brief: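 Vehicle-treated cultures provide the reference for the growth inhibition reported for compound-exposed, repair-deficient yeast.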

[2] = NCI Yeast Anticancer Drug Screen. Data for the mec2-1 strain (AID 157); conditions: S. cerevisiae mec2-1 strain, at 50.0 µM, stronger effect = higher value
Method in brief: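 Compounds were applied to mec2-1 yeast cells. Their growth was then compared with that of vehicle-treated cultures to give growth inhibition.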

[3] = NCI Yeast Anticancer Drug Screen. Data for the sgs1 mgt1 strain (AID 161);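 note: 0% = growth of cultures given vehicle only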; conditions: S. cerevisiae sgs1 mgt1 strain, at 50.0 µM, stronger effect = higher value
Method in brief: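 Yeast cells carrying a defined DNA-repair defect were exposed to test compounds. Growth inhibition was measured relative to vehicle-treated controls.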

[4] = NCI Yeast Anticancer Drug Screen. Data for the cln2 rad14 strain (AID 165);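 note: 0% = growth equal to vehicle treated cultures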; conditions: S. cerevisiae cln2 rad14 strain, at 50.0 µM, stronger effect = higher value
Method in brief: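 Strain: cln2 rad14 yeast, altered in cell cycle control and DNA damage repair. Read-out: growth inhibition vs vehicle.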

[5] = NCI Yeast Anticancer Drug Screen. Data for the bub3 strain (AID 167); conditions: S. cerevisiae bub3 mutant strain, at 50.0 µM, stronger effect = higher value
Method in brief: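 Mutant yeast screening strain plus compound; vehicle-treated cultures serve as the 0% inhibition reference.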

[6] = NCI Yeast Anticancer Drug Screen. Data for the mlh1 rad18 strain (AID 175); conditions: S. cerevisiae mlh1 rad18 strain growth inhibition; at 50.0 µM; stronger effect = higher value
Method in brief: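 A repair-deficient yeast strain is exposed to test compound, and growth is scored relative to vehicle-treated controls.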

SMILES	growth inhibition [1]	growth inhibition [2]	growth inhibition [3]	growth inhibition [4]	growth inhibition [5]	growth inhibition [6]
c1ccc2[nH]c(CN3CCCCC3)cc2c1	7.15%	-10.1%	-8.95%	-18.8%	-13.2%	11.8%
CCn1cc(C(=O)O)c(=O)c2ccc(-c3cn[nH]c3C)nc21	44.5%	34.1%	34.6%	4.45%	12.2%	29.9%
C1=Nc2ccccc2Cn2nncc21	19.7%	21%	43.1%	18.4%	17.1%	41.5%
CC1(C)CC(O)(Cc2ccccc2)C(O)c2ccccc21 (configuration not stated)	45.5%	32.1%	31.6%	54.5%	26.1%	74.2% (active)
CCCCCN(C(=O)CCC)c1ccccc1	45.8%	8.5%	24.5%	17.7%	3.2%	41.8%
CC(=O)c1c(C)c(Cl)c(C)c(Cl)c1O	-14.6%	2.75%	17.6%	7.4%	26.4%	7%
O=S(=O)(NO)c1ccc(Cl)cc1	12.5%	7.8%	8.35%	23.8%	6.7%	3.2%
Cc1ccc(S(=O)(=O)/N=C/C=P(c2ccccc2)(c2ccccc2)c2ccccc2)cc1	11.4%	7.45%	-22.1%	-19%	-2.1%	-3.65%
O=C1/C(=C/c2ccc3c(c2)OCO3)SC2C=Nc3ccccc3N12 (configuration not stated)	-14%	-20.3%	1.2%	-7.45%	2.5%	-8.65%
C=C(C)C(=O)OCCOCC(CC)CCCC (configuration not stated)	11.2%	-8.8%	-5%	-0.3%	-3.35%	-1.8%
CN(C)C(=S)c1cccc2ccccc12	5.1%	-10.5%	-1.95%	-31.4%	-27.2%	-8.45%
CCC1CC(=O)NC(=O)NC1=O (configuration not stated)	-4.6%	30.8%	-3.75%	12.1%	7.2%	6.9%
CC(C)Cc1c(N)nc(NCCCC(N)C(=O)O)[nH]c1=O (configuration not stated)	13.5%	-16.9%	-3.55%	13.1%	9.8%	11.8%
COc1ccccc1NC(=O)/C(Cc1nc2ccc([N+](=O)[O-])cc2[nH]c1=O)=N\NC(=O)C[N+](C)(C)C	31.6%	23.4%	7.3%	-26.2%	25.4%	13.2%
CC(=O)Nc1ccc(S(=O)(=O)CO)cc1	19.4%	16.9%	19.6%	6.55%	-0.3%	16.8%
COC(C(=O)[O][Ge]([CH3])([CH3])[CH3])c1ccccc1 (configuration not stated)	13.8%	-17.8%	-6.85%	31.4%	-2.15%	-9.25%
CNC(=O)c1ccccc1O	21.2%	8.55%	5.65%	11.3%	5.15%	2.35%
CCN(CC)CCOC(=O)Nc1cc(C)cc(C)c1	24.6%	-9.15%	27.5%	16.4%	31.9%	17.1%
CN(C)C(=O)C1C2CCC(C3CC32)C1C(=O)N(C)C (configuration not stated)	22.9%	11.8%	37.2%	24.4%	24.6%	23.4%
CC(=O)OCC1OC(n2c(-c3ccc(C)cc3)cc(-c3ccccc3)c(C#N)c2=S)C(OC(C)=O)C(OC(C)=O)C1OC(C)=O (configuration not stated)	17.9%	9.35%	6.15%	-8.55%	27.9%	27.8%
COC(OC)C1(c2ccccc2)NC(=O)N(Cc2ccccc2)C1=O (configuration not stated)	3.1%	-10%	-1.3%	-49.5%	2.85%	-9.65%

SMILES	growth inhibition [1]	growth inhibition [2]	growth inhibition [3]	growth inhibition [4]	growth inhibition [5]	growth inhibition [6]
CN(C)c1ccc(C2NC(c3ccccc3)c3c(ccc4ccccc34)O2)cc1 (configuration not stated)	8.5%	2.45%	-12.7%	-22.8%	2.5%	0.95%
CCOC(=O)CC(C)C1(C=O)CCCCC1=O (configuration not stated)	-3.2%	-30.3%	-11.7%	7.25%	-19.5%	-17.4%
Cc1ccccc1C1OC(=O)c2ccc3ccccc3c21 (configuration not stated)	10.6%	1.8%	14.4%	7.95%	1.45%	6.55%
COc1ccc2c(ccc3[nH]c4c(C)cnc(NCCCN)c4c32)c1	-39.6%	-31.8%	-29.3%	-15.1%	-17.4%	-39.8%
Cc1c(C)c(C(Cl)(Cl)Cl)c(C)c(C)c1Br	-0.7%	4.8%	-0.75%	8.15%	3.6%	-7.3%
C=CC1C(C[C@@H]2c3cc(O)c(O)cc3CCN2C(C)=O)C(C(=O)OC)=CO[C@H]1OC1OC(CO)C(O)C(O)C1O (some centres not stated)	-1.15%	-38.4%	-32.8%	14.8%	-35%	19.4%
O=C(Nc1ccccn1)c1ccc([N+](=O)[O-])cc1	33%	7.95%	15.4%	5.45%	-1.8%	-2.4%
CC1(C)CC(O)CC(O)C1 (configuration not stated)	-4.3%	-0.55%	-0.2%	14.1%	-0.15%	-6.9%
Cc1noc2c1C(=O)CCC2	-3.3%	-5.45%	17.8%	11.2%	21.2%	7.05%
CC1=NC(=O)CNN1C1=NNC2(C(=O)N1)c1ccccc1-c1ccccc12	-11.1%	-7.3%	-15.2%	0.85%	-7.3%	-25.1%
C(/Cc1ccc2c(c1)OCO2)=N\NC1=NCCN1	-8.5%	-0.55%	1.55%	-19.4%	5.2%	18.1%
O=c1cc(-c2ccccc2Cl)[nH]c2cc3c(cc12)OCO3	14.1%	-26.3%	21.9%	-6.95%	12.6%	-39.8%
O=C(NN1C(=O)CSC1c1ccc(F)cc1)c1ccncc1 (configuration not stated)	-4.2%	1.1%	4.15%	-6.75%	7.95%	11.8%
CCCCSc1nc2c(=O)n(C)c(=O)n(C)c2n1C	2.1%	1.15%	10.8%	-5.7%	-12.7%	6.95%
Cc1cc(Cl)c(Cl)cc1NC(=O)c1ccc(Cl)cc1Cl	2.85%	6.9%	1.25%	-0.95%	-1.3%	17.6%
CCCN(CCC)c1ccc(C(=O)c2ccccc2)cc1	-12.4%	-3%	-1%	-33.8%	18.6%	-6%
COc1cccc(C(Nc2nncs2)Nc2nncs2)c1	3.1%	-9.2%	-8.45%	13.9%	-20.3%	16.1%
CC(C)=C1CCC(CN2CCCC2)C1=O (configuration not stated)	20.1%	13.4%	17.4%	19.2%	6.2%	23.6%
CC1CN(C(c2ccccc2)c2ccccc2)CCN1CCO (configuration not stated)	-3.75%	20.6%	12.3%	-65.2%	4.85%	25.4%
CC1(CO)CSC(Nc2ccc(F)cc2)=N1 (configuration not stated)	-7.4%	-11.1%	14.8%	14.8%	2.4%	3.35%
Cc1cc2c(=O)cc(-c3ccc(F)cc3)oc2c(C(=O)O)c1C	-19.1%	-1.1%	-5.6%	17.4%	-4.4%	33.3%
